Screening results from PubChem BioAssay.
TDP1 inh = inhibitors of human tyrosyl-DNA phosphodiesterase TDP1. Potency, µM (titrated, usually from 130 µM), most hits filed as inhibitors. recombinant TDP1, AlphaScreen DNA substrate cleavage. 350,000 compounds, 0.28% hits. AID 485290; note: nearly all actives have a fitted effect of over 40% in size
Target sequence (Q9NUW8 whole entry, looked up): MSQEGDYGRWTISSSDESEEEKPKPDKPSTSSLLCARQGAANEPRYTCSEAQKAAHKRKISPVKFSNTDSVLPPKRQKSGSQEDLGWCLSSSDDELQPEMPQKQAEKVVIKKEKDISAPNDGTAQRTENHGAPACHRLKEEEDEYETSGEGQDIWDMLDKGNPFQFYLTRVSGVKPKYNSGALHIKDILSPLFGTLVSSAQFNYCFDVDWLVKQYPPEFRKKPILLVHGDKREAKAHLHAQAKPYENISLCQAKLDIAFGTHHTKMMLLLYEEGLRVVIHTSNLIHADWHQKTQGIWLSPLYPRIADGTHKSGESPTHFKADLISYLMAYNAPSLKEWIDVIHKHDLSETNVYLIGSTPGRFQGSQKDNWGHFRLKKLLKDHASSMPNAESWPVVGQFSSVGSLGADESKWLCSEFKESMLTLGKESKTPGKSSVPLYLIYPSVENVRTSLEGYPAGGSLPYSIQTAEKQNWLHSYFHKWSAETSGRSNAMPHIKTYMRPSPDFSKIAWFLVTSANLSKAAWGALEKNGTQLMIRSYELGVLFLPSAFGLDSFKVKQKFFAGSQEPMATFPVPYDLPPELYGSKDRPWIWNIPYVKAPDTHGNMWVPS
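Steps: enzyme plus compound, 15 min RT; add biotin/phosphotyrosine-FITC oligonucleotide (15 nM final), react 5 min; add donor/acceptor beads (10 ug/ml final), 10 min; read AlphaScreen. Tdp1 at 1 nM final.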
DT40 TDP1 no CPT = qHTS for Inhibitors of human tyrosyl-DNA phosphodiesterase 1 (TDP1): qHTS in cells in absence of CPT; 420,000 compounds, 15% hits; DT40 Tdp1-/- hTDP1 cells, no CPT, ATP luminescence, 48 h; Potency, µM (highest dose often 46.2 µM), actives largely listed as inhibitors; note: nearly all actives have a fitted effect of over 55% in size
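No-CPT arm: Tdp1-/-;hTDP1 DT40 cells (400/well) plus compounds, incubated ≥48 hr at 37 °C. Readout CellTiter-Glo luminescence.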
DT40 TDP1 CPT = growth inhibition of DT40 Tdp1-/-;hTDP1 cells with camptothecin (screen for TDP1 inhibitors) | chicken DT40 Tdp1-/-;hTDP1 cells + 20 nM CPT, ATP luminescence, 48 h | Potency, µM (series often up to 46.2 µM), usual class: inhibitors | 420,000 compounds, 12% hits | AID 686979; note: nearly all actives have a fitted effect of over 55% in size
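Chicken DT40 Tdp1-/- cells stably complemented with human TDP1 were seeded at 400 cells/well in medium containing 20 nM camptothecin, exposed to pin-transferred compounds, and grown at 37 °C for at least 48 hr. Viability was read as ATP luminescence.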
TGFb SMAD3 inh = inhibitors of TGF-b signaling. Potency, µM (series often up to 46.1 µM), actives largely listed as inhibitors. 410,000 compounds, 1.2% hits. HepG2 CAGA-GFP TGF-b/SMAD3 reporter, GFP fluorescence, 18 h; TGF-beta stimulated, 500 pg/mL final; note: nearly all actives have a fitted effect of over 65% in size
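HEPG2 CAGA-GFP reporter cells (1000/well, DMEM with 1% FBS) received compounds, then recombinant TGF-beta at 500 pg/mL final for 18 hours at 37 degrees C. Per-cell GFP summed per well was normalised to unstimulated and stimulated DMSO controls before curve fitting.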
IL-1B inflam inh = inhibitors of inflammasome signaling (IL-1 beta secretion); THP-1 LPS/ATP IL-1B secretion, AlphaLISA, 16 h; hits give low values; activity change, % at 57.5 µM; 360,000 compounds, 4.7% hits; in the data active = activity change below about -50%; inconclusive = mostly about -30% to -49%
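THP-1 cells pretreated 1 hr with compounds (up to 57.5 uM final), then stimulated with LPS (250 ng/mL final) plus ATP (1.25 mM final); secreted IL-1B measured by AlphaLISA after 16 hr, decreased signal indicating inhibition.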
HepG2 viability = kills HepG2 cells in TGF-b inhibitor counter-screen. HepG2 CAGA-GFP viability, ATP luminescence, 18 h. Potency, µM (doses to about 46.1 µM), usual class: cytotoxic. 410,000 compounds, 0.76% hits. AID 588856
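CellTiter-Glo luminescence gave cytotoxicity after 18 hours at 37 degrees C. The cells were HepG2 CAGA-GFP in 1% FBS DMEM, stimulated with 500 pg/mL TGF-beta after compound addition. %Activity was normalised to no-cell wells (complete cell-killing) and DMSO (no toxicity), and curves were fitted and classified.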
Numbers stand for hits; . = inactive; ? = inconclusive; / = not tested or not shown; ! = a repeat was not active; [ ] = remark or other dose. Rows were chosen to be rich in hits. Some 18% of all compounds tested hit in one or more screens of this group. Unless noted, calls come from the whole dose curve; as a rule, active = well fitted curve in the direction sought with a large enough effect; inconclusive = small, poorly fitted or top-dose-only effect, or another doubt; inactive = no such curve, though single readings can be large; an effect the other way counts as inactive or inconclusive.

SMILES | TDP1 inh | DT40 TDP1 no CPT | DT40 TDP1 CPT | TGFb SMAD3 inh | IL-1B inflam inh | HepG2 viability
CCc1ccccc1NC(=O)Cn1c(=O)oc2ccccc21 | . | 0.46µM | 2.3µM | . | / | .
O=C1C=C(c2n[nH]nc2-c2ccccc2)C[C@@H](c2ccc(F)cc2)C1 | / | 16µM | ? | ? | . | .
Cc1ccc(C)c(CN2CCCN(Cc3ccccc3C)S2(=O)=O)c1 | . | ? | ? | . | / | .
COCC1CCCN(Cc2ccc3c(c2)CN(C(=O)c2sc(C)nc2C)CCO3)C1 (stereo not drawn) | / | . | .[9.04 µM] | / | / | /
COc1ccc(N2CCN(C(CNC(=O)C(=O)NC3CCCC3)c3ccco3)CC2)cc1 (stereo not drawn) | / | . | . | . | . | .
CC(=O)c1cccc(NC(=O)CN(C2CCCCC2)S(C)(=O)=O)c1 | . | ? | . | . | . | .
COC(=O)[C@@]12C[C@@H](CC(=O)NCCCCc3ccccc3)C(=O)N(Cc3ccco3)C1=CCC(C)(C)C2 | / | ? | 16µM | / | ? | /
COc1ccc(NC(=S)NC(NC(=O)/C=C/c2ccccc2)C(Cl)(Cl)Cl)cc1 (stereo not drawn) | . | 18µM | ? | ? | . | .
Cc1cccc(NC(=O)COC(=O)C(NC(=O)c2cccc(S(=O)(=O)N3CCOCC3)c2)C(C)C)c1 (stereo not drawn) | / | . | . | ? | . | .
O=C(COc1ccccc1[N+](=O)[O-])N/N=C/c1ccc(O)c([N+](=O)[O-])c1 | . | . | ? | . | . | .
CCOc1cccc(-c2nnc3sc(C4CCCCC4)nn23)c1 | . | ? | ? | . | ? | .
OCCC1CN(CCCc2ccccc2)CCN1Cc1ccc(F)cc1 (stereo not drawn) | / | . | . | . | . | .
O=C(Cc1ccccc1)Nc1nc(-c2cccs2)cs1 | . | . | ? | . | . | .
Cc1ccccc1OCC(O)CNCCOc1ccc(C(N)=O)cc1 (stereo not drawn) | . | . | . | / | / | /
Cc1cccc(NC(=O)c2ccc(Cl)c(S(=O)(=O)N3CCc4ccccc43)c2)n1 | . | ? | 23µM | ? | . | .
Cc1nn(-c2ccccn2)c2c1C(=O)C(Br)CC2 (stereo not drawn) | ? | 3.7µM | 5.2µM | . | -106 | .
CCOc1ccc(NC(=O)Nc2ccc3nccnc3c2)cc1 | . | 15µM | ? | . | . | .
C#CCNC(=O)C[C@@H]1C[C@@]2(C(=O)OC)CCCCC=C2N(CCC2=CCCCC2)C1=O | / | 18µM | ? | / | . | /
c1ccc(CNc2nc(NCc3ccccc3)c3sccc3n2)cc1 | / | 18µM | 23µM | ? | -73 | .
Cc1ccc2c(CNC3CCCCC3)c(C(=O)O)n(Cc3ccc(F)cc3)c2c1 | . | ? | . | . | / | .
CCOc1ccc(-c2cn3c(n2)sc2cc(C(=O)NCCc4ccc(OC)cc4OC)ccc23)cc1 | . | ? | . | . | / | .
OCCNCc1cc(Br)ccc1OCc1ccc(Cl)cc1Cl | . | 9.2µM | 18.4µM | ? | ? | 15.8µM
CCOC(=O)c1c(C)[nH]c(C(=O)N/N=C\c2ccccc2Cl)c1C | . | 16.4µM | 16.4µM | . | . | .
C/C(=N\NC(=O)c1ccc([N+](=O)[O-])cc1Cl)c1ccccc1 | . | ? | ? | . | . | .
O=C(C1=C[C@@H](C2CC2)C[C@@H](OCCCCO)O1)N1CCN(Cc2ccccc2)CC1 | . | . | . | . | . | .
SMILES | TDP1 inh | DT40 TDP1 no CPT | DT40 TDP1 CPT | TGFb SMAD3 inh | IL-1B inflam inh | HepG2 viability
CC(=O)NCCNc1nc2cc(-c3ccccc3)sc2c(=O)n1C | / | ? | ? | . | . | .
COC(=O)c1cccc(NC(=O)N(C)CCc2c(C)nn(C)c2C)c1 | . | . | . | . | / | .
Cc1nc(SCc2nc3ccccc3[nH]2)c2oc3ccc(Br)cc3c2n1 | . | / | / | . | / | .
Cc1ccc(S(=O)(=O)N[C@H](C(=O)OCC(=O)N2N=C(c3ccc(Cl)cc3)CC2c2ccco2)C(C)C)cc1 (stereo partly drawn) | . | 23µM | 23µM | ? | . | .
CCN(CC)C(=O)c1ccccc1NC(=O)CN1C(=O)c2ccccc2C1=O | . | . | . | . | . | .
O=C(CN1CCCC1)Nc1cccc(Cl)c1Cl | / | . | . | . | . | .
c1coc(C2Nc3ccccc3C3OCCC23)c1 (stereo not drawn) | . | . | . | . | . | .
C/C(=N\Nc1nc2ccccc2[nH]1)c1ccc(Cl)s1 | . | 23.1µM | ? | ? | -97.0 | .
Cc1cc(Oc2ccccc2)nc(SCC(=O)Nc2ccc(Cl)c(Cl)c2)n1 | . | 18.4µM | ? | ? | . | .
COc1ccc(NC(=S)N2CCC(C(=O)c3ccc(C)cc3)CC2)cc1 | / | 8.2µM | ? | ? | . | .
CCOc1cccc(C2C(C(=O)c3ccc(C)o3)=C(O)C(=O)N2c2nnc(C)s2)c1 (stereo not drawn) | / | . | . | . | . | .
Cc1ccc(-n2cc(-c3ccccc3)c3c(NN4CCOCC4)ncnc32)cc1 | . | 23.1µM | 20.6µM | . | . | .
CC(=O)Nc1cccc(-c2ccnc3c2CC(C)(C(=O)Nc2ccccc2)O3)c1 (stereo not drawn) | / | ? | . | . | . | .
CCOC(=O)CCN(c1ccccc1)S(=O)(=O)c1ccc(-c2ccc(=O)[nH]n2)s1 | . | . | ? | . | . | .
COc1ccc(OCCSc2nc(N)cc(N)n2)cc1 | . | ? | . | . | . | .
CCOc1cc(CNCCSc2nnnn2C)cc(Br)c1OCc1ccccc1F | . | 13µM | 16µM | ? | -65 | .
Cc1cccn2c(=O)c(/C=C(\C#N)C(=O)NC3CCS(=O)(=O)C3)c(Oc3ccc(F)cc3)nc12 (stereo not drawn) | . | 21µM | ? | . | . | .
COc1cc(OC)c(NS(=O)(=O)c2ccc3c(c2)NC(=O)CO3)cc1Cl | . | ? | 18µM | . | . | .
O=C(c1ccc2c(=O)n3c(nc2c1)CCCCC3)N1CCN(c2cccc(Cl)c2)CC1 | / | 23µM | 18µM | . | . | .
Cc1ccc(CN(C(=O)COc2ccc([N+](=O)[O-])cc2)c2ccccn2)cc1 | . | 16µM | ? | . | / | .
CC(=O)[C@H]1CC[C@H]2[C@@H]3C=CC4=CC(=O)CC[C@@]4(C)[C@@H]3CC[C@]12C | / | 13µM | 15µM! | . | . | .
